An excerpt weighted towards active compounds, which were near 19% of everything screened.
CHX counter = counter-screen hit for Shiga toxin inhibitors, cycloheximide. actives 12% (n = 300,000). cell reporter, cycloheximide protein synthesis inhibition counterscreen. max response, %. AID 2314; in the data active means max response mostly above about 13%, no sharp cut-off; inactive means mostly below about 14%; further: read at 38.3 µM for the half of the compounds with a filed dose
Pf growth 96h = P. falciparum growth inhibition at 96 hour, primary screen for plastid delayed-death inhibitors. P. falciparum luciferase reporter growth, 96 h. Potency, µM (doses to about 28.7 µM), usual class: inhibitors. actives 6.9% (n = 320,000). AID 504834
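P. falciparum expressing integrated firefly luciferase, in erythrocytes at 2% hematocrit, 0.05% parasitemia, incubated with compounds 96 h at 37 C, 5% CO2. Growth inhibition read as loss of luminescence; two-generation exposure targets delayed-death apicoplast inhibitors.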
Pf growth 48h = inhibits P. falciparum growth in the first generation, 48 h | P. falciparum luciferase growth in erythrocytes, 48 h | Potency, µM (highest dose often 28.7 µM), most hits filed as inhibitors | actives 5.9% (n = 310,000)
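Erythrocytes infected with P. falciparum carrying an integrated firefly luciferase reporter (2% hematocrit, 0.1% parasitemia final) were exposed to compounds in RPMI 1640 with 0.5% Albumax at 37 C, 5% CO2. Growth inhibition was scored as reduced luminescence.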
SARS PLpro yeast = SARS-CoV PLP inhibition in yeast. S. cerevisiae expressing SARS-CoV PLpro, growth rescue. Potency, µM (titrated, usually from 32.9 µM), most hits filed as activators. actives 0.19% (n = 330,000); calls by dose curve; further: nearly all actives have a fitted effect of over 55% in size
AMA1-RON2 inh = AMA1-RON2 (P. falciparum) interaction inhibition. AlphaScreen AMA1-biotinylated RON2 peptide binding. Potency, µM (highest dose often 58.2 µM), usual class: inhibitors. actives 0.2% (n = 360,000). AID 720542; further: nearly all actives have a fitted effect of over 45% in size
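AMA1 (3D7) with his tag at 25 nM final met compounds first, then biotinylated RON2 peptide at 25 nM; detection used donor plus acceptor beads, 10 µg/mL apiece, read by AlphaScreen after 30 min at room temperature.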
Shiga toxin inh = blocks Shiga toxin action in Vero cells. Vero cells, Shiga toxin protein synthesis inhibition reporter. inhibition, % at 38.7 µM. actives 9.2% (n = 290,000). AID 2315; in the data active means inhibition mostly above about 28%, no sharp cut-off; inactive means mostly below about 43%
Hits are given with their value; n = inactive; u = inconclusive; x = not tested or not shown; + = active, no number; ! = a repeat was not active; [ ] = dose if it differs, or a comment. Unless noted, the call rests on the fitted dose curve; in most records, active means well fitted curve in the direction sought with a large enough effect; inconclusive means small, poorly fitted or top-dose-only effect, or another doubt; inactive means no such curve, though single readings can be large; an effect the other way counts as inactive or inconclusive.

SMILES	CHX counter	Pf growth 96h	Pf growth 48h	SARS PLpro yeast	AMA1-RON2 inh	Shiga toxin inh
Cc1ccc2oc(=O)c(/C=C(\O)c3ccco3)nc2c1	17	u	u	n	n	n
CNc1nc2c(C)cccn2c(=O)c1C=NCc1ccccc1	n	n	x	n	n	n
Cc1nc(Nc2c(Cl)cccc2Cl)sc1C(=O)Nc1ccccc1	19	n	n	u	n	n
O=C(Nc1ccon1)c1ccc(N2CCCCC2)c([N+](=O)[O-])c1	45.5	u	n	n	n	99.0
O=C(O)C1CC(Br)C(Br)CC1C(=O)O (stereo not drawn)	x	x	x	x	n	x
COC(=O)c1cncn1C(C)c1ccccc1 (stereo not drawn)	n	2.1µM	u	n	n	n
O=C(c1c[nH]c2ccccc12)C(F)(F)F	n	n	n	n	n	n
Cc1nc(CN(C)C(=O)c2cc(COc3c(F)cccc3F)on2)cs1	n	n	n	n	n	n
C/C(CC(=O)Nc1ccc2c(c1)OCCO2)=N\NC(=O)c1ccccn1	n	n	n	n	n	n
COc1cc(NC(=O)c2cccs2)c(OC)cc1NC(=O)c1cccs1	x	x	x	x	n	x
CCc1nnc(NC(=O)CSc2nnc3nc(C)cc(C)n23)s1	n	2.08µM	n	n	n	n
c1ccc(C[n+]2cccc3c4ccccc4ccc32)cc1	n	n	0.074µM	n	n	n
CCOC(=O)NC1(C(F)(F)F)NC(=O)N(c2ccc(F)cc2)C1=O (stereo not drawn)	n	4.65µM	n	n	n	n
Cc1ccc(-c2nc3ncccc3o2)cc1NC(=O)c1ccc2c(c1)OCO2	x	x	x	x	n	x
C#CCNC(=O)C1CCN(c2ccc(S(=O)(=O)N3CCOCC3)cc2Cl)CC1	n	u	u	n	n	n
CCOc1ccc(C(=S)N2CCCC2)cc1	14	u	n	n	n	88
CCOC(=O)[C@]12CCCC=C1N(Cc1ccc(Cl)cc1Cl)C(=O)[C@H](CC(=O)N1CCCC1)C2	x	x	x	x	n	x
Cc1ccccc1OCC(=O)Nc1cccc(N(C)S(C)(=O)=O)c1	15	x	n	u	n	+
Cc1cc(N2O[C@]34C=C[C@]25C[C@@H](O)CC[C@]5(C)C3CC[C@]2(C)[C@@H]([C@H](C)/C=C/[C@H](C)C(C)C)CC[C@H]24)no1 (stereo partly drawn)	x	x	x	n	n	x
CC(C)(C)C(=O)Cn1ncc(Br)c(Br)c1=O	n	n	n	n	n	n
CCOC(=O)c1cccc(OS(=O)(=O)Cc2ccccc2)c1	x	x	x	x	n	x
O=C(CSc1nnc(-c2cccs2)n1-c1ccccc1)NCc1ccc2c(c1)OCO2	n	x	n	n	n	n
O=c1c(C(c2ccc(O)cc2)c2c(O)nc3n(c2=O)CCCS3)c(O)nc2n1CCCS2	n	u	2.9µM	n	n	n
Cc1nc(-c2ccc(C(=O)Nc3ccccc3F)cc2)cs1	n	n	n	n	n	n
CNCCC(=O)N1c2ccccc2CCc2ccc(NC(=O)OC)cc21	n	n	n	n	n	n
SMILES	CHX counter	Pf growth 96h	Pf growth 48h	SARS PLpro yeast	AMA1-RON2 inh	Shiga toxin inh
CC(C)(C)c1ccccc1NC(=O)NC1CCN(Cc2c(F)cccc2Cl)CC1	n	u	7.4µM	n	n	n
CN(C)N=Nc1ccc(-c2cn(Cc3ccccc3)cn2)cc1	47	4.7µM	u	n	n	41
COc1ccc(-c2csc(-n3ncc(-c4ccccn4)c3N)n2)cc1	n	u	u	n	n	n
COc1ccc(Nc2ncc(C(=O)N3CCN(c4ccc(F)cc4)CC3)c3ccccc23)cc1	n	1.9µM	u	n	n	n
COc1ccc(N2C(=O)CC3(CCCC3)CC2=O)cc1	n	6.6µM	n	n	n	n
CC(C)(C)NC(=O)Cn1nnc(-c2cccs2)n1	31.2	n	n	n	n	29.8
Cc1ccc(C(=O)c2cc3c(cc2N)OCCO3)cc1	n	n	n	n	u	n
Cc1cccc(NC(=O)N2CCCC2)c1	n	n[5.75 µM]	n	n	n	n
COC(=O)c1ccccc1S(=O)(=O)N1CCC(C(=O)OC(C)C(=O)N(C)Cc2ccccc2)CC1 (stereo not drawn)	x	x	x	x	n	x
CC(C)CNC(=S)NC(=O)c1csc([N+](=O)[O-])c1	n	n	n	n	n	n
CCOC(=O)C1(CCOc2ccccc2)CCN(CC(O)CO)CC1 (stereo not drawn)	n	u	u	n	n	n
C=CCNC(=O)/C(C#N)=C\c1cc(Cl)c(OCC)c(OC)c1	n	n	n	n	n[11.6 µM]	n
O=C(c1cc(F)ccc1F)C1CCCN(C(=O)c2ccc(F)cc2Cl)C1 (stereo not drawn)	n	1.17µM	n	n	n	n
CSc1ccc(CN2CCC2(C)C(=O)NCc2ccc3c(c2)OCO3)cc1 (stereo not drawn)	x	x	x	x	n	x
CCn1c(-c2cc(-c3ccc(C)cc3)nc3ccccc23)n[nH]c1=S	16.5	16.5µM	u	n	n	n
Cc1ccc(C)c(-c2nc3cc(N)ccc3o2)c1	n	x	n	n	n	28
Nc1c(-c2ccccc2)cnc2ncnn12	n	n	n	n	n	n
Cc1ccc(-c2nc3cc(N)ccc3o2)cc1Br	39	4.7µM	n	n	n	x
COC(=O)c1ccc(N2C(=O)CC(N(C)Cc3ccccc3)C2=O)cc1 (stereo not drawn)	n	0.29µM	n	n	n	n
CC1(C)CC(=O)c2sc(NC(=O)CN3CCOCC3)nc2C1	n	n	n	n	n	n
O=C(CCC(=O)N1CCOCC1)Nc1ccc(Cl)c(Cl)c1	n	n	n	n	n	n
COc1ccc(NC(=S)N2CCN(S(=O)(=O)c3ccccc3)CC2)cc1	n	10µM	n	n	n	n
COc1ccc(C2Nc3ccccc3C(=O)N2Cc2ccco2)cc1CN1C(=O)c2ccccc2C1=O (stereo not drawn)	n	u	13µM	n	n	43!
OCCC1CN(Cc2ccc(F)cc2)CCN1CCc1ccccc1 (stereo not drawn)	n	u	u	n	n	n
CC(OC(=O)CCc1cc(C(C)(C)C)c(O)c(C(C)(C)C)c1)C(=O)NC1CC1 (stereo not drawn)	x	0.66µM	0.47µM	n	n	x
SMILES	CHX counter	Pf growth 96h	Pf growth 48h	SARS PLpro yeast	AMA1-RON2 inh	Shiga toxin inh
CCOC(=O)C1(C(F)(F)F)N=C(C(F)(F)F)Nc2cc(C)c(C)cc21 (stereo not drawn)	n	u	n	n	n	n
CC(=O)Nc1ccc(-c2ccnc3c2CC(C)(C(=O)Nc2ccc(Cl)cc2)O3)cc1 (stereo not drawn)	x	x	x	x	n	x
Cn1c(N)c(C(=O)COC(=O)C2(c3ccc(Cl)cc3)CCCC2)c(=O)n(C)c1=O	n	x	3.7µM	n	n	n
CS(=O)(=O)c1ccccc1C(=O)Nc1cccc(-c2nc3ccccc3o2)c1	23	n	n	n	n	n
COc1ccc2c(c1)CC/C(=C/c1cc(OC)c(OC)c(OC)c1)C2=O	n	15µM	u	n	n	n
CCc1ccc(S(=O)(=O)Nc2nccs2)cc1	n	u	n	n	n	n

High-throughput results deposited in PubChem by National Center for Advancing Translational Sciences (NCATS).
